Most compounds without a hit are left out; they make up all but 4.1% or so of the library.
hcDAF-12 act – H. contortus DAF-12 activation, primary screen; HEK293 hcDAF-12 lit1-tk-luc reporter, luminescence; 0% DMSO, 100% Δ7-dafachronic acid; actives 1.4% (n = 370,000); activation, % at 6.8 µM;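 active = activation above the mean of all tested compounds plus 3 SD, cut at about 5.5% in these data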;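 also: 100% = response to 3 µM Δ7-dafachronic acid high control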
hgDAF12 agonist – activates the H. glycines DAF-12 receptor ligand-binding domain. activation, % at 6.8 µM. actives 1.8% (n = 370,000). HEK293 GAL4-hgDAF12 UAS-luciferase reporter, agonist luminescence; normalized to butyrate control;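 active = activation above a cutoff set at the mean of all screened compounds plus 3 SD, cut at about 10% in these data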;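 also: 0% = DMSO wells and 100% = sodium butyrate wells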
ssDAF-12 act – S. stercoralis DAF-12 activation, primary screen; HEK293 ssDAF-12/GRIP1 lit1-tk-luc reporter, luminescence; % of 3 µM dafachronic acid response; activation, % at 6.8 µM; actives 1% (n = 370,000);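 active = activation above the mean over all tested compounds plus 3 SD, cut at about 0.9% in these data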;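 also: 0% = DMSO-only wells and 100% = 3 µM delta7-dafachronic acid wells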
DAX1 inh-1 – NR0B1 (DAX1) inhibition; HEK293 Gal4-DAX1 luciferase reporter, luminescence; inhibition, % at 6.75 µM; actives 0.99% (n = 340,000);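 active = inhibition above the mean over all tested compounds plus 3 SD, cut at about 4.2% in these data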;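 also: 0% = DAX1-transfected cells with DMSO and 100% = empty-vector control cells with DMSO; inhibition shows as a rise in luminescence from relieved DAX1 repression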
DAX1 inh-2 – blocks DAX1 repression of SF-1 activated StAR promoter; HEK293T StAR-luciferase reporter, SF-1/DAX-1 repression relief; inhibition, % at 6.8 µM; actives 1.1% (n = 370,000); AID 652010;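 active = inhibition above the mean over all tested compounds plus 3 SD, cut at about 3.6% in these data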;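 also: 0% = DAX-1 cells with DMSO and 100% = cells lacking DAX-1 with DMSO; higher inhibition means more luminescence from relief of DAX-1 repression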
LXRb hcDAF ctr – LXR-beta agonism as hcDAF-12 counter-screen. 3,400 tested, under 10 active. HEK293 Gal4-LXR tk-luc reporter, luminescence, 24 h; normalized: DMSO 0%, positive control 100%. shares compounds with hcDAF-12 act. activation, % at 6.8 µM. AID 743027;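 active = mean percent activation of the reporter above a cutoff set as the average over tested compounds plus their standard deviation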
Target sequence (P55055 whole entry, looked up, the tested form may be a part): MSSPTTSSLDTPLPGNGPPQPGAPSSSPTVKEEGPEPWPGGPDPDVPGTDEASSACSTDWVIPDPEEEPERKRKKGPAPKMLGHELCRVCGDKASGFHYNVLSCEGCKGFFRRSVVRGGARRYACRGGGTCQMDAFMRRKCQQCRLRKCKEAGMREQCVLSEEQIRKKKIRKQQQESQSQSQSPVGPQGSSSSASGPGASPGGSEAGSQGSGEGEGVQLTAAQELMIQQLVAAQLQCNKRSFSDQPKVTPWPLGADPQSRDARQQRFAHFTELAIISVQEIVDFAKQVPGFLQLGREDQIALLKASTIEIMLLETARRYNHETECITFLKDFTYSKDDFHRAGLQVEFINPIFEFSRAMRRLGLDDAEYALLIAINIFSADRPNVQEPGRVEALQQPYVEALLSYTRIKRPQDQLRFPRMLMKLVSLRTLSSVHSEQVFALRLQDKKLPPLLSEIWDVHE
hcDAF12 conf – confirmation of H. contortus DAF-12 agonists | shares compounds with hcDAF-12 act | HEK293 hcDAF-12 lit1-tk-luc reporter, luminescence; % of Δ7-dafachronic acid response | activation, % at 6.8 µM | actives 61% (n = 3,400);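 active = mean activation across triplicate tests above the threshold derived from the earlier primary screen, cut at about 5.5% in these data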;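 also: 0% = DMSO only wells and 100% = 3 µM Δ7-dafachronic acid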
Numbers without * were called inactive; · = not tested or not shown.

SMILES	hcDAF-12 act	hgDAF12 agonist	ssDAF-12 act	DAX1 inh-1	DAX1 inh-2	LXRb hcDAF ctr	hcDAF12 conf
CC(NC(=O)COC(=O)/C=C/c1ccc([N+](=O)[O-])cc1)c1ccccc1 (centres undefined)	0.8	-0.3	-1.6	-0.7	-0.2	·	·
O=C(Nc1ccc(Br)cc1)Nc1ccccc1Cl	7.7*	9.4	-0.3	-1.3	-0.1	0.5	4.0
Cn1ccsc1=NC(=O)c1ccccc1F	-1.1	4.8	-0.8	0.2	0.0	·	·
COC(=O)CN1C(c2ccc(OC)cc2)=Nc2ccc(Cl)cc2C1c1ccccc1 (centres undefined)	-1.0	1.3	-1.9	1.4	-0.4	·	·
N#Cc1ccsc1NC(=O)COC(=O)c1cc2ccccc2cc1O	9.3*	5.3	1.1*	2.3	2.4	0.4	10.5*
COc1ccc(NC(=O)c2cccc3c(Br)cccc23)cc1	0.7	2.0	-0.2	-1.6	-0.1	·	·
Cc1nc2ccc(N=NC3=C(O)CC(C)(C)CC3=O)cc2s1	8.0*	12.3*	1.6*	0.8	1.4	1.5	7.5*
COc1ccc(N2CCN(CCNS(=O)(=O)c3ccccc3[N+](=O)[O-])CC2)cc1	-3.5	-1.6	-1.0	·	-0.5	·	·
CS(=O)(=O)N1N=C(c2ccccc2)CC1c1ccc2c(c1)OCO2 (centres undefined)	7.0*	6.7	0.6	1.5	0.6	0.5	7.4*
C[C@H]1C2CC(OC(=O)Nc3ccc4c(c3)OCO4)C(C2)[C@H]2CCCCN21 (some centres undefined)	1.2	-0.8	-0.2	·	-0.2	·	·
Cc1cc(NC(=O)CSc2c(C)[nH]c3ccccc23)no1	6.8*	4.4	1.1*	1.9	0.6	-0.1	0.8
Cc1ccc(C(=O)Cc2nc3ccccc3[nH]2)cc1	1.9	6.2	-0.1	0.4	0.9	·	·
COC(=O)[C@]12C[C@H](CC(=O)NCc3cccs3)C(=O)N(CCC3=CCCCC3)C1=C[C@H](C(C)(C)C)O[C@@H]2C	0.7	1.4	-1.3	·	-0.8	·	·
COc1ccc(C(=O)NCCNC(=O)c2ccc(OC)cc2)cc1	-2.5	2.1	-1.7	0.4	-0.3	·	·
CCCCNC(=O)C1(C(=O)C2CC2)CC(c2ccccc2C(F)(F)F)=NO1 (centres undefined)	4.8	-2.5	-0.5	·	-0.7	·	·
c1ccc(-c2csc(Nc3ccccn3)n2)cc1	14.4*	17.6*	2.7*	3.4	2.3	2.4	16.6*
COc1ccc(NC(=O)Nc2cccc3c2O[C@H](CN(C)C(=O)Nc2c(C)noc2C)[C@@H](C)CN([C@H](C)CO)C3=O)cc1	7.0*	1.1	-1.2	1.5	-0.1	-0.3	-0.2
O=C1CCC2(CC1)NC(=O)N(c1ccccc1)N2	6.5*	8.1	1.1*	0.1	-0.3	-0.2	0.4
CN(C)c1ccc(-c2nnc(-c3ccccc3F)o2)cc1	10.2*	13.0*	0.9	0.7	3.2	1.5	6.5*
COC(=O)CN1C(c2cccc(Cl)c2)=Nc2ccc(Cl)cc2C1c1ccccc1 (centres undefined)	10.3*	1.2	-1.1	-0.4	0.3	-0.4	1.8
CN(C)c1cccc(NC(=O)c2ccco2)c1	6.7*	-0.1	-0.6	0.3	0.3	0.2	5.3
CCn1c(SCC(=O)c2ccccc2)nc2ccccc2c1=O	0.9	2.5	-1.3	-0.9	-0.6	·	·
COc1ccc(Br)cc1/C=N/N1C(=O)CSC1=S	7.1*	-0.2	0.4	-0.6	0.4	-0.2	4.4
Nc1[nH]c2cc(Cl)ccc2c1C(=O)NCCc1ccc(Cl)cc1	6.6*	1.3	0.2	·	0.5	0.1	7.2*
Cn1c(C(=O)Nc2ccc(Cl)cc2)cc2cc(Cl)ccc21	8.3*	3.6	0.4	0.1	-0.1	0.1	7.9*
SMILES	hcDAF-12 act	hgDAF12 agonist	ssDAF-12 act	DAX1 inh-1	DAX1 inh-2	LXRb hcDAF ctr	hcDAF12 conf
O=C(c1ccc(-c2nc3ccccc3s2)s1)N1CCOCC1	-0.2	-4.3	-1.9	·	2.0	·	·
COC(=O)[C@]12C[C@H](CC(=O)NCc3cccs3)C(=O)N(Cc3ccccc3)C1=C[C@H](C(C)C)O[C@@H]2C1CC1	-2.0	4.5	-1.0	·	0.2	·	·
COC(=O)c1cc2c(c3c4cc(C)ccc4n(S(=O)(=O)c4ccc(C)cc4)c13)C(=O)N(C)C2	2.1	-0.5	-0.7	·	0.5	·	·
Cc1ccc(NC2=C(Cl)C(=O)c3ccccc3C2=O)cc1	7.4*	9.3	1.3*	0.1	1.6	0.2	5.9*
c1ccc(C2=NN(c3ccccc3)CC2)cc1	6.7*	11.2*	0.7	4.3*	2.0	0.4	3.6
Cc1c(C(=O)Nc2nc3ccccc3[nH]2)oc2c(Cl)cccc12	8.7*	3.2	1.0*	0.1	1.1	0.8	9.2*
COC(=O)[C@]12C[C@H](CC(=O)N3CCN(C(=O)C4CC4)CC3)C(=O)N(Cc3ccc4c(c3)OCO4)C1=C[C@H](COCc1ccccc1)O[C@@H]2C	-2.0	-0.3	-1.0	·	-0.8	·	·
Cc1c(/C=N/NC(=O)c2ccc3c(c2)OCO3)cnn1C	0.3	3.5	-0.1	0.5	-0.2	·	·
Nn1c(SCC(=O)NC2CCCCC2)nnc1-c1cc(-c2ccccc2)n[nH]1	-0.2	2.7	-1.8	·	-0.7	·	·
O=[N+]([O-])c1ccc(Cn2ccc3ccc(-c4ccc5ccn(Cc6ccccc6)c5c4)cc32)cc1	0.0	0.8	-0.2	·	-1.4	·	·
Nc1cc2c(cc1Cl)-c1ccccc1C2	7.5*	11.9*	0.1	3.7	0.0	0.2	4.3
O=C(O)c1cc(-c2c[nH]c3ccccc23)nc2ccc3ccccc3c12	9.1*	4.4	0.4	0.1	-0.1	0.1	5.8*
Cc1onc(C(=O)N2CCOCC2)c1[N+](=O)[O-]	7.2*	-4.7	-0.8	2.1	-0.7	-0.2	0.9
CCOC(=O)[C@]12CCCC3=C1N(CCC3)C(=O)[C@@H](CC(=O)NCc1cccc(C(F)(F)F)c1)C2	-0.6	-3.1	-1.4	·	-1.8	·	·
Cc1ccc(C(=O)Nc2nc3ccccc3[nH]2)cc1	0.5	-3.6	-0.7	-5.2	-0.5	·	·
O=C(/C=C1\C(=O)Nc2ccccc21)/C=C1\C(=O)Nc2ccccc21	11.3*	2.3	0.5	-0.8	-0.3	-0.2	2.5
CCN(C(=O)[C@@H](C)[C@@H](O)c1ccc2ccccc2c1)c1ccccc1	-1.3	-0.9	-0.8	·	-1.3	·	·
COC(=O)[C@]1(CNS(=O)(=O)c2ccc(F)cc2)CC(=O)N(C)[C@@H]1c1ccccc1	-2.2	0.0	-0.8	·	-0.1	·	·
O=C(NCc1ccco1)c1c2c(nc3ccccc13)CCC2	2.3	0.7	-0.9	3.5	-0.1	·	·
